We go through 40 compounds from PubChem BioAssay (NCATS).

Molecules are shown by their SMILES. Results filed as inconclusive are left out. Unmarked numbers belong to inactive results. Calls of active or inactive are those of the source. The call rests on the fitted dose curve; in most records, active means well fitted inhibition curve with a large enough effect; inconclusive means small, poorly fitted or top-dose-only effect; inactive means flat fitted curve, though single readings scatter.

The nature of the test: qHTS for Inhibitors of Plasmodium falciparum (DD2) proliferation (AID 504314). The note with it: P. falciparum Dd2 in erythrocytes, SYBR Green growth, 72 h; series mostly up to 6.11 µM; activity, negative = inhibition: at the top concentration. An excerpt:
Plasmodium falciparum is a virulent malarial parasite that kills 1-2 million people worldwide each year. Malaria not only inflicts tremendous suffering and morbidity on the human population, but has dramatically influenced the course of civilization with profound sociological and economic implications (Shah, S. 2010). Transmitted by mosquitoes, the sporozoite form of the parasite enters the blood stream to infect hepatocytes, where they become merozoites that infect red blood cells (erythrocytes). Within erythrocytes, merozoites begin a […] cycle of growth and division, after which the parasite is released to infect new red blood cells. Gametocytes, which form within erythrocytes as well, circulate in the bloodstream and are ingested by the mosquito, thereby completing the life cycle (see CDC website). To profile malarial lines for differential chemical responses and to identify inhibitors of malarial growth, an assay that measures P. falciparum growth and replication within erythrocytes was employed. This assay uses a DNA binding fluorescent dye (SYBR Green) to detect parasite DNA following cell lysis. Because mature erythrocytes lack DNA, only Plasmodium-derived DNA is detected. The P. falciparum line cp250, derived from a malarial isolate from Cambodia, (Mu, J., et al. 2010) was added to the panel of lines, Dd2, HB3, 7G8 and GB4 in this study.
Laboratory of Assay Development and Screening Technology [ADST] and NIH Chemical Genomics Center [NCGC]
Boston University, Chemistry Department, Center for Chemical Methodology and Library Development [CMLD-BU]
NIH National Institute of Allergy and Infectious Diseases [NIAID]
ADST Assay Protocol Summary:
The 1536-well SYBR Green viability assay was based on the method of Bennett et al (2004) and described previously in 1536-well format (Yuan J., et al. 2009). For screening 3 ul culture medium was dispensed into 1536 well black clear bottom plates (Aurora Biotechnologies) using a Multidrop Combi (Thermo Fisher Scientific Inc.), 23 nL compounds in DMSO were added by a pin transfer (Cleveland, P.H. and Koutz, P.J, 2005) using a pin tool-based delivery system (Kalypsys), and 5 ul of erythrocytes infected with P. falciparum one of five lines (cp250, Dd2, HB3, 7G8 or GB4, 0.3% parasitemia, 2.5% hematocrit final concentration) were added. The plates were incubated at 37C in a humidified incubator in 5% CO2 for 72 h, and 2 ul lysis buffer (20 mM Tris HCl, 10 mM EDTA, 0.16% saponin, 1.6% triton X, 10X SYBR Green I (supplied as 10,000X final concentration by Invitrogen) was added to each well. The plates were mixed for 25 sec with gentle shaking and incubated overnight at room temperature in the dark. The following morning, fluorescence intensity at 485(14) nm excitation and 535(25) nm emission wavelengths was measured on an EnVision (Perkin Elmer) plate reader. Plate reads were normalized relative to the control inhibitor (0.29 uM artemisinin) and vehicle (DMSO) wells present on each plate and then corrected by an algorithm using vehicle-only control plates at the beginning and end of the compound plate stack.
Shah, S. (2010). The Fever: how malaria has ruled humankind for 500,000 years. New York, Sarah Crichton Books.
CDC web site, http://www.cdc.gov/malaria/about/biology/index.html
Mu, J., Myers, R.A., Jiang, H., Liu, S., Ricklefs, S., Waisberg, M., Chotivanich, K., Wilairatana, P., Krudsood, S., White, N.J., et Plasmodium falciparum genome-wide scans for positive selection, recombination hot spots and resistance to antimalarial drugs Nature Genetics 2010, 42, pp 268-271
Bennett TN, Paguio, M., Gligorijevic, B., Seudieu, C., Kosar, A. D., Davidson, E., and Roepe, P. D. Novel, rapid, and inexpensive cell-based quantification of antimalarial drug efficacy Antimicrobial Agents Chemother. 2004, 48(5): pp 1807-10
Yuan J, Johnson RL, Huang RL, Wichterman J, Jiang HY, Hayton K, Fidock DA, Wellems TE, Inglese J, Austin CP, Su XZ. […]
For orientation: qHTS replaces the single test concentration by a dilution series.
Turning to `CC(=O)OC[C@H]1O[C@H](CC=NOCC[C@@H]2C=C[C@@H](OC(C)=O)[C@@H](COC(C)=O)O2)C=C[C@@H]1OC(C)=O`, the “activity, negative = inhibition” value is -3.56%.
On to `C=CCN1C(=O)CC[C@@]23C1=NC(C(=O)OC)=C(C(=O)OC)[C@@H]2N(C)c1ccccc13`, for which the “activity, negative = inhibition” value is 1.81%.
For `C#CCCCON=C1C[C@@H](O)[C@H](O)[C@H]2[C@@H]3C(=O)N(c4cccc(Oc5ccccc5)c4)C(=O)[C@@H]3CC[C@@H]12`, the “activity, negative = inhibition” value was 4.8%.
With `CCOC(=O)NN=C1C[C@@H](O)[C@@H](O)[C@@H]2[C@H]3C(=O)N(C4CCCCC4)C(=O)[C@@H]3CC[C@H]12`, the “activity, negative = inhibition” value is -8.38%.
Take `CCOC(=O)CN1C(=O)NC(c2cccc(F)c2)C(C(C)=O)=C1C` (stereo not given): the “activity, negative = inhibition” value is -9.04%.
The same measure, in the same setting: the value for `COC(=O)CC=C[C@@H](C)[C@H](NC(=O)OC)c1ccccc1Br` was -2.22%.
Turning to `COc1cc2c(cc1OC)[C@@]1(c3ccccc3)CCCC[C@H]1[C@@H]2NC(=O)C(F)(F)F`, the “activity, negative = inhibition” value was -12.6%.
As to `COC(=O)CC=C[C@@H](C)[C@H](OC)c1cc(OC)ccc1Br`, the “activity, negative = inhibition” value is -11.3%.
Regarding `COC1=C[C@H](C(=O)NCCOC(C)=O)[C@@]2(C)Cc3ccccc3[C@@H]2CC1=O`, the “activity, negative = inhibition” value was -7%.
As for `C=CCOC(=O)N[C@@H](c1ccccc1)[C@@H](C)[N+](=O)[O-]`, the “activity, negative = inhibition” value is -7.12%.
`COC(=O)C(c1ccc(OC)c(OC)c1)C1c2ccccc2C=C(C)N1C(=O)OC` (stereo not given): the “activity, negative = inhibition” value is -5.12%.
Take `C#CCNC(=O)[C@H]1C=C(OC)C(=O)C[C@H]2c3ccccc3C[C@]12C`: the “activity, negative = inhibition” value was -5.66%.
Same read-out and setting: the value for `COc1cc(CCN2C(=O)NC(c3ccccc3)C(C(C)=O)=C2C)cc(OC)c1OC` (stereo not given) was -7.44%; that for `CC(=O)C1=C(C)N(CCC=Cc2ccccc2)C(=O)NC1c1ccccc1` (stereo not given) was -4.68%; that for `COc1cccc2c1C1(CCCCC1)CC2NC(=O)C(F)(F)F` (stereo not given) was -3.31%.
Consider `CCN1C(=NCC(C)C)N[C@@H](CCc2ccccc2)[C@H](C(=O)OC)[C@H]1C`, for which the “activity, negative = inhibition” value is -7.91%.
As to `Cc1cc(F)ccc1O[C@H]1C=C[C@@H](c2ccc3c(c2)OCO3)O[C@H]1CO`, the “activity, negative = inhibition” value is -5.22%.
On the same count and under the same terms, next, `CC(=O)OC[C@H]1O[C@H](CC=NO[C@H](C)CN2CCCCc3nc(C)c(C)cc32)C=C[C@@H]1OC(C)=O`: -4.75%; `C[C@@H]1C=CCC(=O)N[C@@H](c2ccccc2)[C@H](C)C=CCC(=O)N[C@@H]1c1ccccc1`: -10.4%.
For `C=CC1=C2C=C(C3CC3)N(CCOC)C=C2C(=O)C(C)(OC(=O)c2ccco2)C1=O` (stereo not given), the Potency result is “inactive”.
As for `C[C@H]1Cc2c(-c3ccccc3)nc3c(c2CO1)CN(C(=O)Nc1cccc(C#N)c1)CC3`, the activity, negative = inhibition was -4.46% [at 1.12 µM].
Still for that read-out and setting: next, `COC(=O)N[C@H](C(C(=O)OC)=C(C)NCc1ccccc1)c1ccco1`: 1.16%; `CCCCc1cc2c(cn1)=C(OC(=O)CCC(=O)OC)C(C)(OC(=O)CC)C(=O)C=2` (stereo not given): -0.996% [at 1.12 µM].
Consider `CC(CCC#N)[N+](=O)[O-]` (stereo not given), for which the “activity, negative = inhibition” value is -7.71%.
`CC1(OC(=O)C2CCCC2)C(=O)C=C2C=C(c3ccsc3)N(Cc3ccc4c(c3)OCO4)C=C2C1=O` (stereo not given): the activity, negative = inhibition is -6.6% [at 1.12 µM].
Take `COC1=C[C@H](C(=O)NCc2ccccn2)[C@@]2(C)Cc3ccccc3[C@@H]2CC1=O`: the “activity, negative = inhibition” value is -11.1%.
`CC1=CC[C@@H](C)O[C@@]2(C1)C(=O)Nc1cccc(Br)c12`: the Potency result was “inactive”.
On to `CC(=O)C1=C(C)N(CC#C[Si](C)(C)C)C(=O)N(C(C)=O)C1c1ccccc1` (stereo not given), for which the “activity, negative = inhibition” value was 2.11%.
Regarding `COC1=C[C@H](C(=O)NCCNC(C)=O)[C@@]2(C)Cc3ccccc3[C@@H]2CC1=O`, the “activity, negative = inhibition” value was -3.54%.
Regarding `CC(=O)OC[C@H]1O[C@H](CC=NO[C@H](C)c2cn([C@H](CO)Cc3ccccc3)nn2)C=C[C@@H]1OC(C)=O`, the “activity, negative = inhibition” value was 2.27%.
For `CCCCCCCC=CC1=CC2(C)CC1(C)C(CCCCCCC)CC2=O` (stereo not given), the “activity, negative = inhibition” value is -1.25%.
Regarding `COc1ccc(C(O)C2=CCCC2=O)cc1` (stereo not given), the “activity, negative = inhibition” value was -5.72%.
Turning to `COc1ccc(OC[C@@H]2CC3[C@@H](CC[C@@H](C)[C@H]3c3ccc(Br)cc3)C(=O)O2)cc1` (stereo not given in full), the “activity, negative = inhibition” value was -4.64%.
Consider `COC(=O)C(C(=O)OC)[C@@H]1O[C@@]23COCC[C@]2(C)[C@@H]3c2ccccc21`, for which the “activity, negative = inhibition” value is -3.44%.
For the compound `C=CCOC(=O)N[C@@H](CCc1ccccc1)C(C(C)=O)C(C)=O`, the “activity, negative = inhibition” value is -3.2%.
In the case of `CC(C)CON=C1C[C@@H](O)[C@@H](O)[C@@H]2[C@H]3C(=O)N(C[C@@H]4CCCO4)C(=O)[C@@H]3CC[C@@H]12`, the “activity, negative = inhibition” value was -6.08%.
Turning to `COC(=O)N[C@H](CC(C)=O)c1ccccc1`, the “activity, negative = inhibition” value was -3.32%.
Take `COC(=O)C1=C(C(=O)OC)[C@@H]2N(C)c3ccccc3[C@@]23C[C@@H](C(=O)OC)N(C(=O)c2cc(C)oc2C)C3=N1`: the Potency result was “inactive”.
For `CCN1C(=O)NC(c2cccc(F)c2)C(C(=O)OC)=C1C` (stereo not given), the “activity, negative = inhibition” value was -2.65%.
As for `O=C1[C@H]2[C@@H]3[C@@H](O)[C@H](O)CC(=NOCc4ccccc4)[C@H]3CC[C@H]2C(=O)N1Cc1ccc2c(c1)OCO2`, the “activity, negative = inhibition” value was -9.81%.
